# In PubChem BioAssay (NCI):
# “And” between values parts separate entries of the source, which are not always exact repeats. Equal entries are not always repeated. This is part of a sample that, as a whole, favours compounds with a hit. Of some 83,000 tested, about 20% had one in any assay.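 Note: values are percent growth. 100 is the growth of untreated cells, values between 100 and 0 indicate rising inhibition; between -100 and 0 indicates cell death.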 The source made the active and inactive calls.
# System: HCT-116 colon
# Assay: NCI-60 one-dose screen, 48 h (100 = growth as untreated, 0 = no growth, -100 = all killed)
# Settings: 10 µM
# Method: Growth inhibition of the HCT-116 human tumor cell line is measured as a screen for anti-cancer activity. Cells are grown in 96 well plates and exposed to the test compound for 48 hours. Compounds are tested at a single concentration, which is 10^-5 M for most compounds. The reported endpoint is percent growth (GI% or GIPRCNT), where numbers from 0 - 100% represent growth inhibition, and numbers from -100% - 0 represent cell death. For example, a value of 40 represents 60% growth inhibition. A value of 0 means no net growth occurred over the course of the experiment. A value of -40 indicates 40% of cells at the beginning of the experiment died by the end of the experiment. A value of -100 means all cells are dead at the end of the experiment.
# NCI-60 Human Tumor Cell Lines Screen was performed using the standard one-dose NCI protocol, which is described in more detail at https://dtp.cancer.gov/discovery_development/nci-60/default.htm.
# Compounds with GIPRCNT values below 10 were considered active. Activity score was based on GIPRCNT using the following formula: […]
# Score is 0 for GIPRCNT values of 100 or above, 50 for GIPRCNT values of 0, and 100 for GIPRCNT values of -100.
row,SMILES,growth
1,CCN(Cc1ccccc1)c1ccc(/C=C2\COc3ccccc3C2=O)cc1,86.1% (inactive)

# Same assay, conditions: 10 µM unless noted
row,SMILES,growth
1,Brc1ccc(/C=C(/C2=NCCN2)n2ccc3ccccc32)cc1,52.9% (inactive)
2,Cc1ccc(C(=O)N(CCCN)[C@@H](c2nc3cc(Cl)ccc3c(=O)n2Cc2ccccc2)C(C)C)cc1,-77.9% (active)
3,COc1ccc(C(CC(=O)c2ccc3c(c2)OCO3)C(=O)O)cc1OC (stereo not given),119% (inactive) and 97.1% (inactive)
4,CC(C)(C)c1cc(NC(=O)Nc2ccc(-c3cn4c(n3)sc3cc(OCCN5CCOCC5)ccc34)cc2)no1,8.69% (active) and 14.3% (inactive)
5,Cc1n(Cc2ccc3ccccc3c2)c(Cl)c(Cl)[n+]1Cc1ccc2ccccc2c1,18.2% (inactive)
6,Fc1ccc(NC(c2ccc(F)cc2)C2CCN(CCCCc3ccccc3)CC2)cc1 (stereo not given),-55.4% (active)
7,CN(C)C(=O)c1cc2cnc(Nc3ccc(-c4csc5c(=S)cc(N6CCOCC6)oc45)cc3)nc2n1C1CCCC1,2.89% (active)
8,Nc1nc(Cl)nc2c1ncn2C1OC(CO)C(O)C1O (stereo not given),41.9% (inactive) and 43% (inactive)
9,COc1ccc(Nc2ncnc3ccc(-c4cncc(NS(C)(=O)=O)c4)cc23)cc1Cl,19.1% (inactive)
10,CCCCCC#CC1OC23CCCCC2C(C#N)(C(=N)O3)C1(C#N)C#N (stereo not given),89.2% (inactive)
11,COc1ccc(C/C(C)=C(/c2ccc(OCCN3CCCC3)cc2)c2ccc(OC(=O)NCc3ccccc3)cc2)cc1,39.6% (inactive)
12,COc1cc(CNC(=O)CCCC/C=C/C(C)C)ccc1OCc1cn(-c2ccc([N+](=O)[O-])cc2)nn1,77.2% (inactive)
13,COc1ccc2c(c1)c(-c1nc(-c3c[nH]c4c(Cl)nccc34)cs1)cn2C,92.7% (inactive)
14,COc1cc(/C=N/NC(=O)CCN2c3ccccc3Sc3ccccc32)cc(OC)c1OC,80.1% (inactive)
15,Nc1n[nH]c2cccc(C#Cc3cccc(NC(=O)c4ccc(N5CCOCC5)c(C(F)(F)F)c4)c3)c12,2.84% (active)
16,COc1ccc(/C=C2/C(=O)N=C3N2NC(c2ccccc2)=CN3c2ccccc2)cc1,99.8% (inactive)
17,Cc1oc2c(Cc3ccc(NC(=O)c4ccc(Cl)cc4)cc3)ncnc2c1C(=O)NO,98% (inactive)
18,O=C(NCc1cccnc1)/C(=C\c1ccc(Br)cc1)S(=O)(=O)c1ccccc1,-76% (active)
19,O=C(/C=C/c1ccc(Cl)s1)c1ccc(Cl)s1,68.2% (inactive) and 85.8% (inactive)

row,SMILES,growth
1,Cn1cc(-c2nonc2-c2cn(C)c3ccc(Br)cc23)c2ccccc21,17.1% (inactive)
2,O=C1CCc2c(sc3[nH]c(=S)n(Cc4ccc(Cl)cc4)c(=O)c23)C1,5.99% (active)
3,Cc1c(C(=O)OCCCCOC(=O)c2c(C)n(C)c3scc[n+]23)[n+]2ccsc2n1C,107% (inactive)
4,N#CC(Cc1cccc2ccccc12)c1cc2ccccc2[nH]1 (stereo not given),83.7% (inactive)
5,CCCCCCCCCCCCC[C@H](O)C[C@H](O)[C@H](C)N,83.1% [1.25 µM] (inactive)
6,N#C/C(=N\Nc1ccc(Cl)cc1)C(=O)Nc1cc(-c2ccccc2)nn1-c1ccccc1,8.26% (active)
7,Cc1nc(Nc2ncc(C(=O)Nc3c(C)cccc3Cl)s2)cc(N2CCN(CCO)CC2)n1,40.7% (inactive) and 2.99% (active)
8,Cn1cc2c(=O)nc3c(-c4nc5ccccc5[nH]4)n[nH]n3c2n1,80.6% (inactive)
9,Cc1ccc(C(=O)Nc2ccc(CN3CCN(C)CC3)c(C(F)(F)F)c2)cc1C#Cc1cnc(N)cc1C#N,-87% (active)
10,Cn1c(=O)c2c(nc(Nc3cc(=O)[nH]c(=O)[nH]3)n2Cc2ccccc2)n(C)c1=O,94.2% (inactive)
11,C=C1CCC2C3(C)COC(c4ccc(NC(C)=O)cc4)OC3CCC2(C)C1C/C=C1/C(=O)OCC1O (stereo not given),34.1% (inactive)
12,COc1cc(CO)cc2cc3ccccc3nc12,98.5% (inactive)
13,C=C(C)[C@@H]1CC[C@]2(C)[C@H](CC(=O)N[C@H]3[C@@H]4C[C@](C)(C(=O)OC)CC[C@]4(C)CC[C@]32C)[C@@]1(C)CCC#N,72.2% (inactive)
14,CN1C(=O)/C(=C/c2ccc(C(=O)Nc3ncc(Cc4ccccc4Cl)s3)cc2)SC1=S,63.6% (inactive)
15,COC1/C=C/OC2(C)Oc3c(C)c(O)c4c(O)c(c(C=NOC(c5ccccc5)c5ccccc5)c(O)c4c3C2=O)NC(=O)/C(C)=C/C=C/C(C)C(O)C(C)C(O)C(C)C(OC(C)=O)C1C (stereo not given),10.9% (inactive)
16,COc1ccc(/C=C/C(=O)c2cc3c(N)c(C(=O)Nc4ccccc4)sc3nc2C)cc1,8.12% (active)
17,O=C(Nc1ncc(Cc2cccc(C(F)(F)F)c2)s1)c1ccc2c(c1)OCCO2,10.9% (inactive)
18,BrC1=C(Br)C(Br)(Br)C(Br)=C1Br,65.1% (inactive)
19,NC1=CC(=O)c2cccnc2C1=O,-56.4% (active)

# Same assay, conditions: 100 µM
row,SMILES,growth
1,CCN(Cc1ccccc1)c1ccc(/C=C2\COc3ccccc3C2=O)cc1,30.8% (inactive)
